Most compounds without a hit are left out; they make up all but 2.9% or so of the library.
GRK2 aptamer HTS = blocks RNA aptamer binding to human GRK2 | P25098 | bead flow cytometry, FAM-aptamer displacement from GRK2 | inhibition of aptamer binding, % at 10 µM | 0.59% of 330,000 active;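 active means inhibition of aptamer binding above 40%, roughly 3 SD of noise, on plates passing a quality check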;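 further: median bead fluorescence of bound FAM aptamer so fluorescent compounds give negative values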
MEKK3 PB1 HTS = MEKK3-MEK5 PB1 interaction, increase or decrease. Q99759. bead-based flow cytometry, Alexa488-MEK5 binding to MEKK3; actives lie on both sides; 0 = blocked by unlabeled MEK5, 100 = vehicle. binding response (% of control), % at 10 µM. 1.4% of 290,000 active. AID 1529;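 active means binding response more than 3 SD above or below the average of its plate-row segment, actives on both sides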;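 further: Alexa488 bead fluorescence after subtracting the streptavidin-only scavenger bead signal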
Target sequence (Q99759 whole entry, looked up): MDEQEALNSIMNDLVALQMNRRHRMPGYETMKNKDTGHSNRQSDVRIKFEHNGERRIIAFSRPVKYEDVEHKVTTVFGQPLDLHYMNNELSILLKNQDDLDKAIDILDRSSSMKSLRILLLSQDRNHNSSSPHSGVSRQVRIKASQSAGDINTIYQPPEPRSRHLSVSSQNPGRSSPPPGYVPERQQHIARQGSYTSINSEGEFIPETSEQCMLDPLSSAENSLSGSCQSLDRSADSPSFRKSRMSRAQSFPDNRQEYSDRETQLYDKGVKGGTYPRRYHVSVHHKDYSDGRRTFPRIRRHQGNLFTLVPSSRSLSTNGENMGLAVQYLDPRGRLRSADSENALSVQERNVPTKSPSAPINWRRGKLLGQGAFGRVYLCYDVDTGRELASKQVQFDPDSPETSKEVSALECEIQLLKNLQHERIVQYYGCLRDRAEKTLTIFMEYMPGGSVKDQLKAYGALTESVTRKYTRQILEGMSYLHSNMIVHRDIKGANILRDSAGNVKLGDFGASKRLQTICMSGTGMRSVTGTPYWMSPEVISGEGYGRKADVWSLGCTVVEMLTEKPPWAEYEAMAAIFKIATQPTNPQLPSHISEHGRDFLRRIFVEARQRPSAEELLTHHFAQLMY
MEKK2wt PB1 HTS = raises or lowers MEK5 binding to wildtype human MEKK2 PB1 domain | bead flow cytometry, Alexa488-MEK5 binding to MEKK2 WT; actives lie on both sides | Q9Y2U5 | AID 1531 | binding response (% of control), % at 10 µM | 1.1% of 290,000 active; in the data active means binding response below about 67% or above about 130%
B2AR ag = activates human beta-2 adrenergic receptor causing internalization; P07550; Am2.2-beta2AR cells, FAP receptor internalization, flow cytometry; response, % (concentration not given with the values); 0.43% of 340,000 active;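 active means response above a set limit, near 3 SD of response in nonfluorescent compounds, cut at about 42% in these data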
MEKK2mut PB1 HTS = signal of MEK5 binding to mutant human MEKK2 PB1 domain | bead flow cytometry, Alexa488-MEK5 binding to MEKK2 mutant | percent response, % at 10 µM | 0.35% of 290,000 active; in the data active means percent response above about 24%, passing the limit was not always enough
Each line names hits and unclear results; the compound was inactive in the other large screens; ! = repeats disagree; [ ] = remark or other dose.

Cc1ccccc1NC(=O)c1ccc(NC(=O)C2CCCO2)cc1 (configuration not stated)	none
CC(C)(C)c1ccc(/C=N/N2C(=O)CSC2=S)cc1	B2AR ag 65
Cc1cc(-c2ccc(N=Nc3c(S(=O)(=O)O)cc4cc(S(=O)(=O)O)cc(N)c4c3O)c(C)c2)ccc1N=Nc1c(S(=O)(=O)O)cc2cc(S(=O)(=O)O)cc(N)c2c1O	GRK2 aptamer HTS 98 (no result: MEKK3 PB1 HTS, MEKK2wt PB1 HTS, B2AR ag, MEKK2mut PB1 HTS)
Cc1ccc(Nc2nc(N/N=C/c3c[nH]c4ccccc34)nc(N3CCOCC3)n2)cc1	MEKK3 PB1 HTS 145
CC(C)CCOc1ccc(C(=O)N2CCCC2C(=O)O)cc1 (configuration not stated)	none
CC(=O)n1cc(N(C(=O)CCl)c2ccc([N+](=O)[O-])cc2)c2ccccc21	B2AR ag 61.5
O=C(CO/N=C/c1ccc(OC(F)F)cc1)N1CCc2ccccc21	GRK2 aptamer HTS 100
CC1CCN(CCNC(=O)c2ccc3c(=O)n(Cc4ccc(Cl)cc4)c(=S)[nH]c3c2)CC1	MEKK2wt PB1 HTS 175, MEKK2mut PB1 HTS 39
COc1ccc(C(CNC(=O)c2ccc(S(=O)(=O)Nc3ccc(F)cc3)cc2)N(C)C)cc1 (configuration not stated)	MEKK2mut PB1 HTS 31
CCOC(=O)Cn1cc(/C=C/[N+](=O)[O-])c2ccccc21	none
CC(O)Cn1c(N2CCCC2)nc2c1c(=O)n(C)c(=O)n2C (configuration not stated)	none
Fc1cccc(Nc2nc3ccccc3n3nnnc23)c1	none
Cc1ccccc1C(=O)N1CCN(c2ncccn2)CC1	none
O=C(c1ccccc1)c1cc(Cl)ccc1N1C(=O)C=CC1=O	B2AR ag 43 (no result: GRK2 aptamer HTS)
Cc1c(Nc2cc(Cl)c3nonc3c2[N+](=O)[O-])c(=O)n(-c2ccccc2)n1C	B2AR ag 89.2 (no result: GRK2 aptamer HTS)
CCC(=O)OCCNc1cc(Sc2nc3ccccc3[nH]2)c2nonc2c1[N+](=O)[O-]	B2AR ag 77.9
COc1cccc(CNCCO)c1OCc1ccccc1Cl	none
CC(=O)c1ccc(NC(=O)C(C)N2CCN(C/C=C/c3ccccc3)CC2)cc1 (configuration not stated)	MEKK3 PB1 HTS 191, MEKK2mut PB1 HTS active
O=C1C=CC(=O)c2c(O)c(N3CCN(CCO)CC3)c(Cl)c(O)c21	B2AR ag 100 (no result: GRK2 aptamer HTS, MEKK3 PB1 HTS, MEKK2wt PB1 HTS, MEKK2mut PB1 HTS)
COc1ccc(OCc2cccc(C(=O)Nc3ccc(CN4CCCCC4)cc3)c2)cc1	none
CN1/C(=C\C=C2/SC(=S)N(CC(=O)O)C2=O)C(C)(C)c2ccccc21	MEKK3 PB1 HTS 145.0, MEKK2wt PB1 HTS 805.0, MEKK2mut PB1 HTS 880.0
CCN(CC)S(=O)(=O)c1ccc(Cl)c(NC(=O)COc2ccc3c(C)cc(=O)oc3c2)c1	GRK2 aptamer HTS 100
C[C@H](CO)N1C[C@H](C)[C@@H](CN(C)Cc2ccc(Oc3ccccc3)cc2)Oc2c(NS(=O)(=O)c3cn(C)cn3)cccc2C1=O	none (no result: MEKK3 PB1 HTS, MEKK2wt PB1 HTS, MEKK2mut PB1 HTS)
CCOc1ccccc1NC(=O)/C=C/c1ccccc1[N+](=O)[O-]	none
CCOC(=O)CCc1nc2ccccc2[nH]1	none
Cc1cccc(C(=O)OCC(=O)NC(=O)Cc2ccccc2)c1O	none
COc1cc(NS(=O)(=O)c2ccc(Br)s2)cc(OC)c1	MEKK2wt PB1 HTS -14
CCOC(=O)c1ccc(NC(=O)Cn2ncc(Cl)c(Cl)c2=O)cc1	B2AR ag 74
O=C(O)c1cc(N/N=C/c2ccc(-c3ccccc3)cc2)ccc1Cl	GRK2 aptamer HTS 43
COc1cccc2c1C(=O)c1c(O)c3c(c(O)c1C2=O)C[C@@](O)(C(=O)CO)C[C@@H]3O[C@H]1C[C@H](N)[C@@H](O)[C@H](C)O1	MEKK2wt PB1 HTS 7.0
Nc1nc(-c2ccc(Cl)cc2)nn1C(=O)c1cccnc1	none
Cn1cc(CN2CCCC(C(=O)Nc3cccc(-c4cc5ccccc5[nH]4)c3)C2)cn1 (configuration not stated)	MEKK2wt PB1 HTS 175, MEKK2mut PB1 HTS 30
Cn1c(SCC(=O)NNC(=O)c2ccc(Br)cc2)nnc1-c1cccnc1	none
CCN1CN(Cc2ccco2)CNC1=S	B2AR ag 48
CCCn1c(N2CCN(C(=O)Nc3ccccc3)CC2)nc2ccccc21	none
Cc1ccc(C)c(CSc2nnc(-c3cccs3)n2Cc2ccco2)c1	B2AR ag 67
C=C1CCN([C@@H](CC(C)C)C(=O)N2CCCC2)S(=O)(=O)c2ccccc21	none
Cc1ccc(CNC(=O)c2cc3c(s2)CS(=O)(=O)C3)cc1	MEKK3 PB1 HTS 2.0[inhibitor], MEKK2wt PB1 HTS 0.0[inhibitor]

Compound activity deposited in PubChem by NMMLSC.
